Results published in the supplement of paper PMC3334620.
In all, about 33,000 sequences were measured (“E-score (-0.5 to 0.5)”: median about -0.036, highest 2% from about 0.37 on). The entries come from a sample that favours the highest values as a whole.

target: T1, Yer064c (UniProt P40041); assay: PBM E-score (8-mer binding enrichment) (E-score (-0.5 to 0.5)); higher = stronger / more preferred TF binding; conditions: protein concentration: 200 nM; construct: GST-full length
T1 sequence: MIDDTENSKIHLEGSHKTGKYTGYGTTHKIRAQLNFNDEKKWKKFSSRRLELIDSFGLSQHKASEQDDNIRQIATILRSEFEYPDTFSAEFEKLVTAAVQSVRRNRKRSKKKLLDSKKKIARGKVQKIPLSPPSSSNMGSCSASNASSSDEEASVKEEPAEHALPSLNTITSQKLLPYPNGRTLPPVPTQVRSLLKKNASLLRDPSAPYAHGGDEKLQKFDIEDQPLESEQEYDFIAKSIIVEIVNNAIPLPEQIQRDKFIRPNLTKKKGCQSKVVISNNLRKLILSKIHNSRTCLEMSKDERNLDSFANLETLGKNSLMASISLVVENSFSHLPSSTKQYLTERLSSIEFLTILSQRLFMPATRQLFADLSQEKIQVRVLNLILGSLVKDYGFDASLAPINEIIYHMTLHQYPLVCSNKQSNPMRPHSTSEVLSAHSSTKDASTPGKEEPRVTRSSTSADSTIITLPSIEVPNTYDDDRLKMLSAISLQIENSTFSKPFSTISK
Method: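 Universal 'all 10-mer' protein binding microarrays (Agilent AMADID 015681) probed with GST-tagged S. cerevisiae TFs (full-length or DBD) made by in vitro transcription/translation (PURExpress), about 100-200 nM. Bound TF was detected with fluorescent anti-GST. Each ungapped 8-mer (which stands for itself and its reverse complement) is scored by the PBM enrichment score (E-score), a modified Wilcoxon-Mann-Whitney statistic from -0.5 to +0.5, computed with the Universal PBM Analysis Suite. Scale: above 0.35 generally sequence-specific binding.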

Row | Sequence | PBM E-score
1 | AGCTACGG | -0.0957
2 | AGGTAGGC | -0.231
3 | ACTTAGTC | 0.435
4 | CTAGTCCA | 0.109
5 | AGTCTCCA | 0.27
6 | AGACTATC | 0.35
7 | CACTATAA | -0.0109
8 | GGAGTCAA | 0.431
9 | CGCCTCGC | -0.087
10 | ACATGACA | 0.155
11 | CACTAAGC | 0.1
12 | GGGTATAA | -0.108
13 | CGTCATCC | -0.131
14 | ATTCGCGA | 0.122
15 | GAATCAAA | 0.268
16 | GAGAGGAA | -0.0878
17 | CATAGTGG | -0.088
18 | ACTCATAA | 0.375
19 | ATTTCATA | -0.0227
20 | GTAGTCGA | 0.263
21 | ACTCAGGG | 0.311
22 | CTCGACTC | 0.34
23 | GATTCAAA | 0.371
24 | GATAATAA | -0.0817
25 | CTATAGTA | 0.0624

Row | Sequence | PBM E-score
26 | CCTCATTA | 0.0877
27 | CAGTAACA | 0.0175
28 | AAAAGTCT | 0.0759
29 | AGTGACGC | -0.182
30 | AGCGACGC | -0.273
31 | GCAGATGC | -0.257
32 | CGTGACGC | -0.00579
33 | AGTAAAAG | 0.0408
34 | AGGAGTCG | 0.375
35 | AAGGGATG | -0.176
36 | AGGCATCG | -0.125
37 | GTGACTTA | 0.443
38 | CCAGACTA | 0.208
39 | GACTCTCA | 0.418
40 | ACGACGCC | -0.211
41 | ATGACAAG | 0.0335
42 | CTAGTCTA | 0.205
43 | ACGATTAA | 0.26
44 | AATCATTG | 0.43
45 | CGAATCCG | 0.0437
46 | CAAGACTA | 0.329
47 | GCAAGTCA | 0.361
48 | GCAGTCCA | 0.123
49 | TACAGTCA | 0.418
50 | CGGTTACC | 0.0378

Row | Sequence | PBM E-score
51 | GGGTCGAA | 0.0364
52 | ACTCATCG | 0.409
53 | GAGAATCC | -0.141
54 | GGTCATGA | 0.255
55 | CGATTAGA | 0.0752
56 | GGCAAGAC | -0.163
57 | GCTCCAAC | -0.164
58 | ATTGAATG | 0.167
59 | CGAAGTCC | 0.0182
60 | CTCATGAA | 0.202
61 | CAACTAAC | 0.132
62 | CTGACTAC | 0.469
63 | ATGGTTAA | 0.391
64 | CTAGTAGA | 0.0545
65 | AATCAGGG | 0.271
66 | ACAGTCAC | 0.405
67 | TAGTCGCA | 0.412
68 | AAGGAGTG | -0.187
69 | GAGCGTCA | -0.0316
70 | GTGATTTA | 0.35
71 | AGACTAAG | 0.383
72 | AGATGACT | 0.487
73 | AACTCACA | 0.259
74 | CTGAGTCC | 0.402
75 | AGGACTAC | 0.341

Row | Sequence | PBM E-score
76 | AACTCGAC | 0.0909
77 | AATCATCT | 0.453
78 | GCTACGAA | -0.0422
79 | CACGACGC | -0.163
80 | ACGTAGTA | -0.0277
81 | GACTAAAA | 0.429
82 | AAGACTAA | 0.442
83 | ACGGATAA | -0.0519
84 | CTAAGTCA | 0.449
85 | AGACTACA | 0.344
86 | GTAGTCAC | 0.479
87 | CAGAGTCC | 0.212
88 | ACCGACTC | 0.328
89 | ACGACTTA | 0.276
90 | ACATGAGC | 0.046
91 | AACGACTT | 0.177
92 | GGACTTAA | 0.188
93 | AAGAGCCC | -0.196
94 | CCATATGA | 0.0961
95 | GGGCGCAC | -0.321
96 | ACGGGCTA | -0.288
97 | ACATCCCT | -0.0971
98 | GTGAATGA | 0.14
99 | ACTGTTGC | -0.0887
100 | ATGTCAGA | -0.0808

Row | Sequence | PBM E-score
101 | GAGTCAAA | 0.461
102 | AGTCAACC | 0.442
103 | ATAAGTCA | 0.438
104 | AAGACTGT | 0.254
105 | CGATAGTC | 0.422
106 | CACTACAA | 0.0688
107 | CGCGCCCC | -0.271
108 | GACTAACC | 0.44
109 | CCGCGATA | -0.0471
110 | GACTCCAA | 0.418
111 | ACGGACCA | -0.125
112 | GACTATTA | 0.379
113 | CCCGCGAA | 0.0838
114 | CATAATCG | 0.109
115 | AGCAGTCC | -0.0176
116 | GGAGTACA | 0.129
117 | ACCAAGAG | -0.00272
118 | ATTCAGAA | 0.139
119 | AACTAGCG | -0.119
120 | AATTACCT | 0.0151
121 | ACGATTAG | 0.152
122 | CGCTGGTA | -0.0555
123 | AAAGTCGT | 0.258
124 | ATCAATCA | 0.381
125 | GATAATCC | -0.0741

Row | Sequence | PBM E-score
126 | CATCTCGG | 0.181
127 | GAAGCGTA | -0.151
128 | TCGAATCA | 0.369
129 | TATTCCCA | 0.00714
130 | CACTAGTA | -0.0969
131 | ATCCGTTG | -0.037
132 | CCCATTAA | -0.0295
133 | TGTCGTAA | -0.0131
134 | CTTTAGAC | 0.108
135 | AAGCATTG | -0.159
136 | GGACTCAA | 0.409
137 | CGCAAGGA | -0.167
138 | GGGAGCTA | -0.13
139 | CAGACTGA | 0.134
140 | ACGCCATC | -0.136
141 | CCTAAAGA | 0.0245
142 | CTGATTAC | 0.375
143 | CATGAGAC | 0.322
144 | GGTGATGA | 0.191
145 | AAGAAACG | -0.028
146 | GAAGACCC | -0.0698
147 | GGCCTGTA | -0.386
148 | ATCTCTAG | -0.0229
149 | AGGAGTTG | -0.0388
150 | ATTGAATC | 0.375

Row | Sequence | PBM E-score
151 | ACTAACCG | 0.163
152 | CTAATCGC | 0.128
153 | AACTAAAA | 0.0564
154 | CATTCGAA | 0.0908
155 | ATGTCTCG | 0.17
156 | CACAGTCC | 0.132
157 | AGATCTAA | -0.0235
158 | GATAGTCA | 0.476
159 | AAGCATGT | -0.0498
160 | GGTCGTAC | -0.205
161 | AACTAAGC | 0.0808
162 | CGCTGAAC | -0.0322
163 | ACTTATCG | 0.0591
164 | ACCCTGAC | 0.158
165 | GAGAGGGC | -0.203
166 | GGTCGTGA | -0.0505
167 | CACGACTA | 0.403
168 | AAATCATA | 0.387
169 | AGTCAGAT | 0.427
170 | ACGAAGGG | -0.192
171 | AAAACAGG | -0.126
172 | AAGTCTCC | 0.107
